# Reference: PubChem BioAssay AID449762 (Southern Research Specialized Biocontainment Screening …, 2010)
# Out of some 330,000 compounds screened, about 1,900 (0.58%) were called active. Inconclusive results (about 4%) are left out. Only a sample is shown. Measured potencies and affinities stand elsewhere. Values without a mark were called inactive. Rule as the data show it: inconclusive = inhibition above about 70% without an active follow-up result; inactive = below that.
# Test: M. tuberculosis growth inhibition, HTS (AID 449762);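 also: bacterial growth assessed after seven days of incubation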
# Conditions: M. tuberculosis H37Rv growth inhibition, 7H9 media; at 25 µM; stronger effect = higher value
row,Compound,inhibition
1,CSc1ccc(S(=O)(=O)NCC(=O)OCC(=O)N2CCCCC2C)cc1[N+](=O)[O-] (configuration not stated),-8.12%
2,COc1ccc(-c2nsc3c(N4CCCC4)ncnc23)cc1,5.98%
3,COc1ccc(-c2nsc3c(N4CCCCC4)ncnc23)cc1,-0.13%
4,Cc1ccc(CNC(=O)Cn2cccc2C(=O)c2ccccc2C)cc1,-0.89%
5,CCN(CC)S(=O)(=O)c1cccc(C(=O)N/N=C/c2ccccn2)c1,-3.65%
6,O=C(Nc1ccc(Br)cc1Cl)c1ccc(OCC2CCCO2)cc1 (configuration not stated),3.35%
7,CCOC(=O)C1(Cc2cccc(Cl)c2)CCCN(C(=O)c2cnn(CC)c2)C1 (configuration not stated),-5.14%
8,CCOc1ccc(C(=O)Nc2ccc3c(c2)OCCO3)cc1,9.28%
9,CCOc1ccc(NC(=O)COC(=O)c2ccc3c(c2)OCCO3)cc1,9.4%
10,Cc1c(/C=N\NC(=O)c2c[nH]c3ccccc23)cnn1C,6.8%
11,COc1ccccc1NC(=S)N1CCN(C(=O)C2CCCO2)CC1 (configuration not stated),4.95%
12,COC(=O)c1c(NC(=O)CC2SC(N)=NC2=O)sc2c1CCC(C)C2 (configuration not stated),-3.66%
13,COC(=O)c1c(NC(=O)CC2SC(N)=NC2=O)sc2c1CCCC2 (configuration not stated),-10.2%
14,COc1ccc(C(=O)c2c(-c3ccc(OC)cc3)oc3ccc(-c4ccc(OC)nc4)cc23)cc1,64.6%
15,CCCC12CN3CC(C)(CN(C1)C3c1ccco1)C2=O (configuration not stated),-1.36%
16,CCCC12CN3CC(CCC)(CN(C1)C3c1ccco1)C2=O (configuration not stated),-6.51%
17,Cc1ccccc1C(=O)Nc1c(C(=O)N(CCN(C)C)Cc2ccco2)oc2ccccc12,13.6%
18,CN(C)CCN(Cc1ccco1)C(=O)c1oc2ccccc2c1NC(=O)COc1ccccc1,13.6%
19,CN(C(=O)CSc1nnc(-c2ccncc2)n1-c1ccccc1)C1CCS(=O)(=O)C1 (configuration not stated),-8.96%
20,O=C(NC1CCCCCC1)c1cccc(COCC(F)(F)F)c1,-0.72%
21,C/C(=N\NC(=S)NCc1ccccc1)c1ccccc1F,-2.93%
22,C/C(=N\NC(=S)NCCc1ccccc1)c1ccc(O)cc1O,3.81%
23,Cc1noc(C)c1S(=O)(=O)Nc1ccc(C(=O)N2CCC(C)CC2)cc1,8.59%

row,Compound,inhibition
1,Cc1ccc(N2CC(C(=O)N3CCC(C(=O)Nc4nnc(C(C)(C)C)s4)CC3)CC2=O)cc1 (configuration not stated),4.69%
2,OCC1(Cc2ccc(Cl)cc2)CCN(CCCc2ccccc2)CC1,39.2%
3,COc1cnc(-c2ccccn2)nc1Oc1ccc(Cl)cc1,2.17%
4,COc1cnc(-c2ccccc2)nc1Oc1ccc(Cl)cc1C,3.24%
5,Cc1cc(C)cc(OCC(=O)N2Cc3ccccc3CC2C(=O)O)c1 (configuration not stated),10.5%
6,CC(CC(=O)Nc1ccc(-c2ccno2)cc1)n1cccn1 (configuration not stated),21.4%
7,Cc1ccc(CNC(=O)COC(=O)c2cc(=O)[nH]c3ccccc23)cc1,6.93%
8,N#Cc1ccccc1/C=N/Nc1nc(-c2ccccc2)c2cc(Cl)ccc2n1,-2.26%
9,N#Cc1ccccc1/C=N/Nc1nc(-c2ccccc2)c2cc(Br)ccc2n1,6.43%
10,COCCNC(=S)Nc1ccc2nc(N3CCOCC3)cc(C)c2c1,-5.25%
11,O=C(COC(=O)CNC(=O)c1ccc(Cl)c([N+](=O)[O-])c1)NCC1CCCO1 (configuration not stated),-15.8%
12,Cc1nn2c(N3CCCC3)cc(C(C)C)nc2c1-c1ccccc1,2.45%
13,Cc1cc(NCCC(C)C)n2nc(C)c(-c3ccccc3)c2n1,67.4%
14,CCS(=O)(=O)Nc1ccc(C2=NN(C(=O)c3ccco3)C(c3cccc(F)c3)C2)cc1 (configuration not stated),23.2%
15,COc1ccc(COC(=O)Nc2cc3c(C(F)(F)F)nn(C)c3s2)cc1,-0.32%
16,Cn1nc(C(F)(F)F)c2cc(NC(=O)OCc3ccc(F)cc3)sc21,10.2%
17,CC1CCC(NC(=O)c2ccc(NS(=O)(=O)c3ccc4[nH]c(=O)[nH]c4c3)cc2)CC1 (configuration not stated),-6.1%
18,CC1(c2nnc(-c3ccccc3)o2)CC(c2ccc([N+](=O)[O-])cc2)=NO1 (configuration not stated),-0.65%
19,COC(=O)c1ccc(NC(=O)c2ccc[n+]([O-])c2)cc1,-4.13%
20,c1ccc2nc3c(nc2c1)OCC1CCCCN31 (configuration not stated),3.14%
21,CC1(C(=O)N(CC(=O)NC2CCCC2)Cc2ccc(Cl)cc2)CC(=O)N=C2C=CC=CN21 (configuration not stated),-2.69%
22,Cc1ccccc1NC(=O)NC(N)=O,-2.65%
23,Cc1ccc(-c2csc(/C(C#N)=C/Nc3ccc4c(c3)OCCO4)n2)cc1,7%

row,Compound,inhibition
1,CCN(CC)CCOC(=O)c1ccc(N/C=C(/C#N)c2nc(-c3cc4ccccc4oc3=O)cs2)cc1,9.42%
2,Cc1cc(CN(C)C(=O)c2ccc3nc(Cc4ccccc4F)oc3c2)n[nH]1,-6.04%
3,Cc1cccc(C(=O)OCC(=O)N(C)CC(=O)Nc2ccc(Cl)c(C(F)(F)F)c2)c1,1.53%
4,Cc1ccc(-c2cc(C(=O)N3CCOCC3)no2)cc1,6.22%
5,CNC(=O)c1cccnc1Nc1cccc(C(F)(F)F)c1,-4.06%
6,O=C(O)c1cccnc1Nc1cccc(C(F)(F)F)c1,-0.01%
7,Cc1ccc(C(=O)N(CC(=O)NC2CCCC2)c2cccc(F)c2)s1,9.2%
8,CN(C)CCCNC(=O)c1ccc(-c2cc(O)c3ncccc3c2)cc1,3.92%
9,CN1CCN(c2cc(-c3cc(O)c4ncccc4c3)ccn2)CC1,28.5%
10,CC1(c2cccc(Br)c2)NC(=O)N(CC(=O)NC2CCCCC2)C1=O (configuration not stated),3%
11,CCCCN1C(=O)c2ccc(C(=O)OCC(=O)NCCc3ccc(S(N)(=O)=O)cc3)cc2C1=O,-4.61%
12,O=C(NCC(c1cccs1)N1CCOCC1)c1ccc([N+](=O)[O-])cc1 (configuration not stated),2.63%
13,O=C(NCC(c1cccs1)N1CCOCC1)c1cccc([N+](=O)[O-])c1 (configuration not stated),-5.61%
14,CCOc1ccc(NC(=O)CN(C)C(=O)Cc2ccsc2)cc1OCC,-3.21%
15,CCOC(=O)Cn1cnc2c(nnn2-c2ccc(OC)cc2)c1=O,-2.34%
16,CCOc1cc(/C=C2\N=C(C)OC2=O)cc(Cl)c1OCC(=O)OC,-3.74%
17,O=C(C1CCCN1S(=O)(=O)c1cccc2nsnc12)N1CCCCCC1 (configuration not stated),2.56%
18,Cc1nnc(SCC(=O)NCc2ccc(F)cc2)[nH]c1=O,0.54%
19,O=S(Cc1ccc(Br)cc1)Cc1nnc(SCc2c(Cl)cccc2Cl)n1-c1ccccc1 (configuration not stated),-2.91%
20,O=S(Cc1ccc(Br)cc1)Cc1nnc(SCc2ccc(Br)cc2)n1-c1ccccc1 (configuration not stated),57%
21,CCOC(=O)c1ccc(S(=O)(=O)NNC(=O)Cc2csc(C)n2)cc1,1.7%
22,CCOc1ccc(CCNC(=O)c2cccc(S(=O)(=O)N3CC(C)OC(C)C3)c2)cc1OCC (configuration not stated),2.57%
23,CC(=O)Nc1ccc(N2CCN(c3ccc(C(F)(F)F)cn3)CC2)nc1,17.9%

row,Compound,inhibition
1,CC(C)(C)C(=O)Nc1ccc(N2CCN(c3ccc(C(F)(F)F)cn3)CC2)nc1,-0.97%
2,c1ccc2c(c1)ncn2CCCOc1ccc2c(c1)CCC2,68.5%
3,c1ccc(OCCCCn2cnc3ccccc32)cc1,4.06%
4,O=C(O)CCCC(=O)N1N=C(c2ccccc2)CC1c1ccc2nccnc2c1 (configuration not stated),0.01%
5,O=C(N/C(=C\c1cccc([N+](=O)[O-])c1)C(=O)N1CCCCC1)c1cccs1,-1.22%
6,COCC(=O)NC(c1ccccc1)c1ccccc1,1.57%
7,CCN1CCN(C(c2ccc(OC)cc2)C(O)C(=O)c2c[nH]c3ccccc23)CC1 (configuration not stated),1.81%
8,O=C(c1c[nH]c2ccccc12)C(O)C(c1ccccc1)N1CCOCC1 (configuration not stated),-0.62%
9,CCOc1ccccc1C(C(=O)NC1CCCCC1)N(C(=O)c1csnn1)C1CC1 (configuration not stated),-6.88%
10,COC(=O)c1ccc(COc2cc(O)c3c(c2)OC(C)(C)CC3=O)cc1,20.4%
11,CC1(C)CC(=O)c2c(O)cc(OCc3ccc([N+](=O)[O-])cc3)cc2O1,8.3%
12,N=C(c1ccc([N+](=O)[O-])cc1)N1CCCCC1,8.06%
13,O=C1CCN(Cc2ccccc2)CCN1CCSc1ccccc1,-0.68%
14,CCOc1ccccc1N(CC(=O)Nc1ccc2c(c1)OCO2)S(C)(=O)=O,-15.7%
15,O=C(Nc1cc(-c2nc3ncccc3o2)ccc1Cl)c1ccc([N+](=O)[O-])o1,-1.99%
16,COc1ccc(C(=O)Nc2cccc(-c3nc4ncccc4o3)c2C)cc1,2.93%
17,COc1ccc(N2C(=O)C3C(C2=O)C3(c2ccccc2)c2ccccc2)cc1 (configuration not stated),1.86%
18,COc1ccc(N2C(=O)C3C4c5ccccc5C(C=Nc5ccc(C)cc5C)(c5ccccc54)C3C2=O)cc1 (configuration not stated),36.6%
19,Cn1c(=O)c2c(nc3n2CC(O)CN3c2ccc(O)cc2)n(C)c1=O (configuration not stated),-2.83%
20,CCc1cccc2c(C(=S)N3CCOCC3)c[nH]c12,3.01%
21,CCc1cccc2c(C(=O)COC(=O)c3ccc(O)cc3)c[nH]c12,-5.92%
22,CCc1cccc2c(=O)c(C(=O)NCCN3CCOCC3)c[nH]c12,-3.32%
23,CCc1cccc2c(C(=O)COC(=O)c3ccccc3)c[nH]c12,0.69%
